# Assays:
# Assay in all cases: DAPPL (digital affinity profiling via proximity ligation, sequencing); 10 mM Tris-HCl pH 7.5, 50 mM NaCl, 1 mM DTT, 4% glycerol, room temperature, 30 min; GST-TFs on glutathione beads, 16-mer random dsDNA library, 0.1% formaldehyde crosslink after washing; high values mean tight binding
# Settings in all cases: protein: recombinant; tags: N-terminal GST; dsDNA, one strand shown
# [1] = target: T1, GABPA (Homo sapiens, UniProt Q06546 1-454)
# T1 sequence: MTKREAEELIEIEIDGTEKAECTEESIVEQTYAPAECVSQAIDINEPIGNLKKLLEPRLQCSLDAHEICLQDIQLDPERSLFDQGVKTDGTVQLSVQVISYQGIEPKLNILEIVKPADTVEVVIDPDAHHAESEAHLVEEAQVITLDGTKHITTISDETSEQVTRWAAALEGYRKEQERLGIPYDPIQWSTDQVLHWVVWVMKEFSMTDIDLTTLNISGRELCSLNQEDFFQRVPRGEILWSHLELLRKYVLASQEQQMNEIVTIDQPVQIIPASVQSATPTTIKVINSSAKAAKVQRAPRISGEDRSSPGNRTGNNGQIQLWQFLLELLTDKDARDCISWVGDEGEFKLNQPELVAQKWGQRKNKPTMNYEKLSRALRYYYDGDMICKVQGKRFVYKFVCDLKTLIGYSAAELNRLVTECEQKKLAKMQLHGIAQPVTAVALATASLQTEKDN
# Procedure, shortened: (§1)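 Human transcription factors fused to GST were expressed in yeast, captured on glutathione beads, given DNA barcodes and pooled with a GST-only negative control. Pools were incubated with 200 nmole of a 16-mer random double-stranded DNA library in Tris/NaCl/DTT/glycerol buffer at room temperature for 30 min. They were then washed, crosslinked with 0.1% formaldehyde, proximity-ligated (BsaI/T4 ligase, 1 h, 37 °C), PCR-amplified and sequenced on an Illumina NextSeq500. Binding signal is each 6-mer's read frequency for a factor divided by its frequency for the GST control.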
# [2] = target: ELF1 (Homo sapiens, UniProt P32519 1-619)
# Chain of ELF1 (P32519 whole entry): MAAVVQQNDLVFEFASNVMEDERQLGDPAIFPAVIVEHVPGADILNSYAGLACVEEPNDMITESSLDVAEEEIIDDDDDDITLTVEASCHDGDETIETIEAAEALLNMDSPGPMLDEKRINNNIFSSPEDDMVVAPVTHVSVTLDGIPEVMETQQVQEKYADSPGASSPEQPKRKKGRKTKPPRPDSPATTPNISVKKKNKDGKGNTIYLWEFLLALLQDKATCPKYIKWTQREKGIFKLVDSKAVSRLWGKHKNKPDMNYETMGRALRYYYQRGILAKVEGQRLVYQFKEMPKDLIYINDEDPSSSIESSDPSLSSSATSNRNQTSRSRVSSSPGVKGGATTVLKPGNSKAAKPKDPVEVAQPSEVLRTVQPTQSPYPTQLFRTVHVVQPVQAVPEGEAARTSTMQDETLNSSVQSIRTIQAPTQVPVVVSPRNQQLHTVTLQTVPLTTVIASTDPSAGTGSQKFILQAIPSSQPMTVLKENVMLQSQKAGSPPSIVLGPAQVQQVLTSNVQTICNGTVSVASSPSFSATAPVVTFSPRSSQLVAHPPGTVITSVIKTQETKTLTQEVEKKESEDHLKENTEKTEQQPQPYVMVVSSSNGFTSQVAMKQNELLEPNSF
# Procedure, shortened: as §1
# [3] = target: T2, EHF (Homo sapiens, UniProt Q9NZC4 1-300)
# T2 sequence: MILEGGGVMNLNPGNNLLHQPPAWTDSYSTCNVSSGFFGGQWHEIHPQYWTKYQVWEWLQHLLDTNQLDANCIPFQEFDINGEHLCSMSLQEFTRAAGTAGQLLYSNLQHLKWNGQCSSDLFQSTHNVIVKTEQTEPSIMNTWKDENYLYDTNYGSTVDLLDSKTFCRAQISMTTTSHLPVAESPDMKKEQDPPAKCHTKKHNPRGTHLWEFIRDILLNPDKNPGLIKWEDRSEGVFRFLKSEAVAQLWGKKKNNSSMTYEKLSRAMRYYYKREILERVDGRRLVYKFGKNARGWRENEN
# Procedure, shortened: as §1
# [4] = target: T3, SPIC (Homo sapiens, UniProt Q8N5J4 1-248)
# T3 sequence: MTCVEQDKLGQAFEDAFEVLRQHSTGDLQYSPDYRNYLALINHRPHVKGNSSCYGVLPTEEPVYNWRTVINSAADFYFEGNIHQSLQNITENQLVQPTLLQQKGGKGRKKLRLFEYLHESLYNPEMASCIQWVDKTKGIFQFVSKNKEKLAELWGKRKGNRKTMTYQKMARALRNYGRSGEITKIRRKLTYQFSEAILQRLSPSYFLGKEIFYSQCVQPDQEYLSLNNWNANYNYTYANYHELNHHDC
# Procedure, shortened: as §1
# [5] = target: T4, ELF3 (Homo sapiens, UniProt P78545 1-371)
# T4 sequence: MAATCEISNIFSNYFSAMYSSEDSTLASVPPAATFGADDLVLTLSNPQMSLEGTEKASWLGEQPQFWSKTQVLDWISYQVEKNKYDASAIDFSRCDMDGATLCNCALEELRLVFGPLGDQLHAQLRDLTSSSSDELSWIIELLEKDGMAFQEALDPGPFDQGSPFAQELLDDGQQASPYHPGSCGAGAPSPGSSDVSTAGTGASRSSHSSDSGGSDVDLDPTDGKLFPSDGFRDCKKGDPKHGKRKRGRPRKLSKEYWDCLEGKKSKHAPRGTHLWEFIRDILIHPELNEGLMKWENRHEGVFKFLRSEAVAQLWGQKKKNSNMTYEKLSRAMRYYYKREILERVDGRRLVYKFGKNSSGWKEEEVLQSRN
# Procedure, shortened: as §1
# [6] = target: T5, ERF (Homo sapiens, UniProt P50548 1-548)
# T5 sequence: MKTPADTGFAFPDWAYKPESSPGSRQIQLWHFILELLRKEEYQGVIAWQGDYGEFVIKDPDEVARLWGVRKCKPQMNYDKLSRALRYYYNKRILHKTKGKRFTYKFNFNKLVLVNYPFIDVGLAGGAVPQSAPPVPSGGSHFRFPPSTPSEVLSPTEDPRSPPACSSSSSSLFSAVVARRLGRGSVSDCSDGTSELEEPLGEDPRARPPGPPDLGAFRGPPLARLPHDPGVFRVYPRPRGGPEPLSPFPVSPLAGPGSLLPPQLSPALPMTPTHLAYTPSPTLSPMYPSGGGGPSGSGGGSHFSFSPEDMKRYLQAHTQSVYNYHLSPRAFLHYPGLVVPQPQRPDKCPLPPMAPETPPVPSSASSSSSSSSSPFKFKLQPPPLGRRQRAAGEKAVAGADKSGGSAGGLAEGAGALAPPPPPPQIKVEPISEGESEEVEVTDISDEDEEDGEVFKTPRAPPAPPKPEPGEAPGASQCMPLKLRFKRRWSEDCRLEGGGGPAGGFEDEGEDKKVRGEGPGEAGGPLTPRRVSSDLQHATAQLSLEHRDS
# Procedure, shortened: as §1
# [7] = target: T6, ETS2 (Homo sapiens, UniProt P15036 1-469)
# T6 sequence: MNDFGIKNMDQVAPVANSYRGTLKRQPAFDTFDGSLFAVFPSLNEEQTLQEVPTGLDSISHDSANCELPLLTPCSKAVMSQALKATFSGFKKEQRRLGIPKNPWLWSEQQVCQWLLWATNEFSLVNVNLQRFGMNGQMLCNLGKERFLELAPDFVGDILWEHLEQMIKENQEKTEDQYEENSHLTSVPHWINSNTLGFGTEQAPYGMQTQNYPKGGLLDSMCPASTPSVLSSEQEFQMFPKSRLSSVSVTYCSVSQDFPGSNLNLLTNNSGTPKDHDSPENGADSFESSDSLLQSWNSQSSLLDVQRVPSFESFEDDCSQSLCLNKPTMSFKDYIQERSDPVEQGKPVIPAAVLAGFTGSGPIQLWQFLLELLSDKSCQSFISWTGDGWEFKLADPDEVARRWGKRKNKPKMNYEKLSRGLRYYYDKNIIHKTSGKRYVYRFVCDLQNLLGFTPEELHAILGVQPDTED
# Procedure, shortened: as §1
# [8] = target: T7, ERG (Homo sapiens, UniProt P11308 1-479)
# T7 sequence: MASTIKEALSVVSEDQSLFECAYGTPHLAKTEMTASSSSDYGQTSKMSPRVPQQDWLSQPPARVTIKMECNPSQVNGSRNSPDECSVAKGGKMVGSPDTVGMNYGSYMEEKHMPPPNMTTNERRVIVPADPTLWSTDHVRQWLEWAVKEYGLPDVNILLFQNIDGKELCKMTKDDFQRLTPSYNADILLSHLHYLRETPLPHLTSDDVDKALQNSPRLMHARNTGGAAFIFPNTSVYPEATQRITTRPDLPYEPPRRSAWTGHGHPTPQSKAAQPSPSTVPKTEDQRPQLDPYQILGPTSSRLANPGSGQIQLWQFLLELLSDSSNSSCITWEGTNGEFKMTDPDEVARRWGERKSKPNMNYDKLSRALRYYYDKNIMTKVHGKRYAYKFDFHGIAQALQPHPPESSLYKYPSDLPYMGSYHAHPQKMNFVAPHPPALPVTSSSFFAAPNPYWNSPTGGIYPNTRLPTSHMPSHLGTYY
# Procedure, shortened: as §1
# [9] = target: T8, ELK4 (Homo sapiens, UniProt P28324-2 1-405)
# T8 sequence: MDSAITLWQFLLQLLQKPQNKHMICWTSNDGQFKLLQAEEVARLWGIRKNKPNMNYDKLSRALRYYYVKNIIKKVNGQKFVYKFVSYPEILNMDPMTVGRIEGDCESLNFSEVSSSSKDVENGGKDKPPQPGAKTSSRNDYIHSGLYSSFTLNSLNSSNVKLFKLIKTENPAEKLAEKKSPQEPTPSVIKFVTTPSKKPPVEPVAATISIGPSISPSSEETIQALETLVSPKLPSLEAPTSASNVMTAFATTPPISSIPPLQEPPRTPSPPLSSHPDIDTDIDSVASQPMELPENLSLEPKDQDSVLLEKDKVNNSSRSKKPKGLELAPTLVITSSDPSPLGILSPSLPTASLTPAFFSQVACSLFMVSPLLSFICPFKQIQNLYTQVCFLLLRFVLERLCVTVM
# Procedure, shortened: as §1
# [10] = target: ETV1 (Homo sapiens, UniProt P50549 1-477)
# Chain of ETV1 (P50549 whole entry): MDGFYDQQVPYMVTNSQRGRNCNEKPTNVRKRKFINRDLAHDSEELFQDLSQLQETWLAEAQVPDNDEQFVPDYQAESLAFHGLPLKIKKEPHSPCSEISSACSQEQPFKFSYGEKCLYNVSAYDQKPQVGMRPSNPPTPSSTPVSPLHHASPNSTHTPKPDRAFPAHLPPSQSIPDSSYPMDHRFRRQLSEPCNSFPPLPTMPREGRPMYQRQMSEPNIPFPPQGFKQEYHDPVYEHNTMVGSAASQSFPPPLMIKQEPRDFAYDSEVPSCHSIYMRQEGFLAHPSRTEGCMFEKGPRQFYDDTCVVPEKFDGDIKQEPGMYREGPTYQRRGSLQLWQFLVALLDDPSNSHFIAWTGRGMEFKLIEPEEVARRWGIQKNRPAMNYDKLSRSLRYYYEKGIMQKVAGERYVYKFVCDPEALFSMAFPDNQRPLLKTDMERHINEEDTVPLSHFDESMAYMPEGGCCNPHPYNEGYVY
# Procedure, shortened: as §1
# [11] = target: SPI1 (Homo sapiens, UniProt P17947 1-270)
# Procedure, shortened: as §1
# [12] = target: T9, ELK3 (Homo sapiens, UniProt P41970 1-407)
# T9 sequence: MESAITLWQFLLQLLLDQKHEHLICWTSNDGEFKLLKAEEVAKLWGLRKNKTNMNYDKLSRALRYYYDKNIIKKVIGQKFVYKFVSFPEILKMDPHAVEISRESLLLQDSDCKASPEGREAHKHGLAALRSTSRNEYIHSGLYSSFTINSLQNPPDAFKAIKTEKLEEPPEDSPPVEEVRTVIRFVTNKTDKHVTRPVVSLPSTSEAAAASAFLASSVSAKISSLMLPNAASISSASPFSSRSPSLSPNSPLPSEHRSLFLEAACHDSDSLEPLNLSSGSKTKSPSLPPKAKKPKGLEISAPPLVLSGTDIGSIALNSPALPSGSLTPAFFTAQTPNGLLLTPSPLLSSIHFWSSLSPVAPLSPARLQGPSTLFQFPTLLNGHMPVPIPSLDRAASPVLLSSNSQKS
# Procedure, shortened: as §1
sequence,measurement,setting,value
CAGCAC,binding signal,[1],"1.03 fold enrichment (6-mer frequency, TF over GST control)"
same,binding signal,[2],"1.02 fold enrichment (6-mer frequency, TF over GST control)"
same,binding signal,[3],"1 fold enrichment (6-mer frequency, TF over GST control)"
same,binding signal,[4],"1.11 fold enrichment (6-mer frequency, TF over GST control)"
same,binding signal,[5],"1.02 fold enrichment (6-mer frequency, TF over GST control)"
same,binding signal,[6],"1.04 fold enrichment (6-mer frequency, TF over GST control)"
same,binding signal,[7],"1 fold enrichment (6-mer frequency, TF over GST control)"
CGTCAT,binding signal,[1],"1.03 fold enrichment (6-mer frequency, TF over GST control)"
same,binding signal,[8],"1.02 fold enrichment (6-mer frequency, TF over GST control)"
same,binding signal,[4],"1.05 fold enrichment (6-mer frequency, TF over GST control)"
same,binding signal,[9],"1.09 fold enrichment (6-mer frequency, TF over GST control)"
same,binding signal,[10],"1.09 fold enrichment (6-mer frequency, TF over GST control)"
same,binding signal,[7],"1.03 fold enrichment (6-mer frequency, TF over GST control)"
AGTTTG,binding signal,[4],"1.06 fold enrichment (6-mer frequency, TF over GST control)"
same,binding signal,[9],"1.03 fold enrichment (6-mer frequency, TF over GST control)"
same,binding signal,[6],"1.01 fold enrichment (6-mer frequency, TF over GST control)"
GTGGTT,binding signal,[11],"1.02 fold enrichment (6-mer frequency, TF over GST control)"
same,binding signal,[12],"1.01 fold enrichment (6-mer frequency, TF over GST control)"
same,binding signal,[4],"1.01 fold enrichment (6-mer frequency, TF over GST control)"
same,binding signal,[5],"1.1 fold enrichment (6-mer frequency, TF over GST control)"

# Source: publication PMC7862700, “An all-to-all approach to the identification of sequence-specific readers for epigenetic DNA modifications on cytosine”
